Here are results for 17 compounds from ChEMBL document CHEMBL1961873, “Compounds: GSK PKIS; Assays: Nanosyn kinase panel” (2012).

The target in test [1] is Ribosomal protein S6 kinase alpha-6 (Homo sapiens) (UniProt Q9UK32). The note with it: at 1 µM.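 Also: each value is a mean inhibition of RSK4 from a GSK PKIS panel screen.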
Test [2] concerns the target T1, Serine/threonine-protein kinase Sgk1 (Homo sapiens) (UniProt O00141).
T1 sequence (whole entry): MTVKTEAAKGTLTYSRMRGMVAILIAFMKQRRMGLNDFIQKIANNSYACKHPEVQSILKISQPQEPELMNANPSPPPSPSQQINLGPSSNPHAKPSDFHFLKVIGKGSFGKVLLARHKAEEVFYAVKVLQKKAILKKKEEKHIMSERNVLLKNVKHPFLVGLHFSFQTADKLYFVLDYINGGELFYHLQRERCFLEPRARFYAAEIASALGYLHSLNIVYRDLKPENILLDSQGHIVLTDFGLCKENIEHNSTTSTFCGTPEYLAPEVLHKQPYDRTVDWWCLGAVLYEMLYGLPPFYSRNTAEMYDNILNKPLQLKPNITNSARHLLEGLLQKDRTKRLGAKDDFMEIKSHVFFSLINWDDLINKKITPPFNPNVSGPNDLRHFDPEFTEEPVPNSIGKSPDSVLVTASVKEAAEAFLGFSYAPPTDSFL
The note with it: at 0.1 µM.

Test [3] concerns the target T1, Serine/threonine-protein kinase Sgk1 (Homo sapiens). The note with it: at 1 µM.
Test [4] deals with T2, Serine/threonine-protein kinase Sgk2 (Homo sapiens) (UniProt Q9HBY8).
T2 sequence (whole entry): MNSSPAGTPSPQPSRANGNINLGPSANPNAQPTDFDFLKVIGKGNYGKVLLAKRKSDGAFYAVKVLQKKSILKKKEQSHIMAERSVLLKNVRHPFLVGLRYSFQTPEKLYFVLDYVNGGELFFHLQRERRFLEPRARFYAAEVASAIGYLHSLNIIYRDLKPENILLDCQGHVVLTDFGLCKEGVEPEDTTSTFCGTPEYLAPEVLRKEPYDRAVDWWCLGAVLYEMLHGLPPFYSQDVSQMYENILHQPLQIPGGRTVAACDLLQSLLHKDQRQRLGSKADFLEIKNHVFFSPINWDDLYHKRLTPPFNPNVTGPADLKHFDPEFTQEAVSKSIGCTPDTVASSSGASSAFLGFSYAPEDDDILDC
The following applies: at 0.1 µM.

Test [5] concerns the target T2, Serine/threonine-protein kinase Sgk2 (Homo sapiens). The following applies: at 1 µM.
Test [6] has as its target T3, Serine/threonine-protein kinase Sgk3 (Homo sapiens) (UniProt Q96BR1).
T3 sequence (whole entry): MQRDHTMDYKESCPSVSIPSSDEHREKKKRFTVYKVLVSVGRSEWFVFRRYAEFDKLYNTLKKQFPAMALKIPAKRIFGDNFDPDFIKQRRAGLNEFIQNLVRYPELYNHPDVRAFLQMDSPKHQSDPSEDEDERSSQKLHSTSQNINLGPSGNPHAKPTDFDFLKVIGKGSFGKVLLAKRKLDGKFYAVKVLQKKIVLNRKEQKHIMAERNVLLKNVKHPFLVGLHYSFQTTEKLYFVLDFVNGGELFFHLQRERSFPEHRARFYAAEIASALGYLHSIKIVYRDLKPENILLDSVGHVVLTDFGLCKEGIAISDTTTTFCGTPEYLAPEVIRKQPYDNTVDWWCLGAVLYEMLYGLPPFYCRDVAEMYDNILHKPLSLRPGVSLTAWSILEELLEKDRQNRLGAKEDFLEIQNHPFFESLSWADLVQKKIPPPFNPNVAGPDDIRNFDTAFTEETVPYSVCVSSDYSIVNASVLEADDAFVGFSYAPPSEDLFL
The note with it: at 0.1 µM.

Test [7] has as its target T3, Serine/threonine-protein kinase Sgk3 (Homo sapiens). The note with it: at 1 µM.
In test [8] the target is 5'-AMP-activated protein kinase catalytic subunit alpha-1 (Homo sapiens) (UniProt Q13131). The note with it: at 0.1 µM.
5'-AMP-activated protein kinase catalytic subunit alpha-1 (Homo sapiens), sequence (Q13131 whole entry, looked up): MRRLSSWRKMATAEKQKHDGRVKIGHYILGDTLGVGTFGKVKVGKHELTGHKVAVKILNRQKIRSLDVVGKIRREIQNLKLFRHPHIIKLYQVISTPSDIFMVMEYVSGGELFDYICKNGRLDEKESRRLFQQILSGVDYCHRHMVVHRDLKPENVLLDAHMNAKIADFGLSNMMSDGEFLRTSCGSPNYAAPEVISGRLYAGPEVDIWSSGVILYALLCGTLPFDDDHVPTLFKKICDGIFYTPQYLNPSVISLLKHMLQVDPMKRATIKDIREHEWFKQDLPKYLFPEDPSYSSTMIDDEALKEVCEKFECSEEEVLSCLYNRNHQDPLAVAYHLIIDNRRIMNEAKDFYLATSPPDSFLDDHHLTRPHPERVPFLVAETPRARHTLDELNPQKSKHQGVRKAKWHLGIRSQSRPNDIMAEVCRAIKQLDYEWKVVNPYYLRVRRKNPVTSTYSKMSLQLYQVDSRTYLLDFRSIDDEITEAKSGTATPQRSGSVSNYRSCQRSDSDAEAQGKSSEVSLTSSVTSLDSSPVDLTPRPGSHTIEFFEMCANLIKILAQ
Test [9] shares this target. The following applies: at 1 µM.
In test [10] the target is 5'-AMP-activated protein kinase catalytic subunit alpha-2 (Homo sapiens) (UniProt P54646). The following applies: at 0.1 µM.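 Also: mean inhibition measured on the AMPK complex of alpha2, beta1 and gamma1 subunits.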
5'-AMP-activated protein kinase catalytic subunit alpha-2 (Homo sapiens), sequence (P54646 whole entry, looked up): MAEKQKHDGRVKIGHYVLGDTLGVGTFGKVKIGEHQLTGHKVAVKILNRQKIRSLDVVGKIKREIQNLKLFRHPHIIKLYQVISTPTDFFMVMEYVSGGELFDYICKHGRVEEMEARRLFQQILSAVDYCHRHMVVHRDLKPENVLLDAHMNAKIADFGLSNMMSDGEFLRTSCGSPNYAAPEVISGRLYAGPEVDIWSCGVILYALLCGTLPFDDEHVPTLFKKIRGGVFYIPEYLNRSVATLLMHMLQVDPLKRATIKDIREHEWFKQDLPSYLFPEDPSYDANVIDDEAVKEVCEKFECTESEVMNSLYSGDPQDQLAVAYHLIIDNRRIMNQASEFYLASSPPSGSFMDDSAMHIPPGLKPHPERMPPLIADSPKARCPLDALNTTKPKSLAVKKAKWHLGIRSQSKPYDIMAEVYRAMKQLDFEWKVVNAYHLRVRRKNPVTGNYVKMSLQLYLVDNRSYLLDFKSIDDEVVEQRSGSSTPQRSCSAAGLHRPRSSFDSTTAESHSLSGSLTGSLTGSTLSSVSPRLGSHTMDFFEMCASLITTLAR

The structures appear in SMILES notation.

Ribosomal protein S6 kinase alpha-6 (Homo sapiens), sequence (Q9UK32 whole entry): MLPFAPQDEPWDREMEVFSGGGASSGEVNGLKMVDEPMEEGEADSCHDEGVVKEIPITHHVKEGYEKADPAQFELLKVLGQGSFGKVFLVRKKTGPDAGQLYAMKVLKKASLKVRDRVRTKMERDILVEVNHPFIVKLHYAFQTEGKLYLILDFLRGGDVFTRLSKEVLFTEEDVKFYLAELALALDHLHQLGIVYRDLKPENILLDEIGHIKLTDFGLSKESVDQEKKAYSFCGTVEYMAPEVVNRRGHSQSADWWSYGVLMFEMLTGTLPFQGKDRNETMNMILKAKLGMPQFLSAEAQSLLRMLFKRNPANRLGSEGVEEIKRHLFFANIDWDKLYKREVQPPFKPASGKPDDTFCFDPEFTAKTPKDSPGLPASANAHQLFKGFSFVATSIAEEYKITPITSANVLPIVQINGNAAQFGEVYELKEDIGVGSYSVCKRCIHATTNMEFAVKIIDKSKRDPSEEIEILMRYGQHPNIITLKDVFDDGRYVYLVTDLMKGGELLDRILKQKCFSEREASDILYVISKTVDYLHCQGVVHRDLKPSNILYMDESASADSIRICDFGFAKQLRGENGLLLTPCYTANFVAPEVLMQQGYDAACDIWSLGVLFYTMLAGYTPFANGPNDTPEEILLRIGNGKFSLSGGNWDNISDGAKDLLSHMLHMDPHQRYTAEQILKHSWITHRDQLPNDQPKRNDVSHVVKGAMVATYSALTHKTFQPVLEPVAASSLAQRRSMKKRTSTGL

Usually inhibition stands for the change of the read-out against control, counted positive when it falls. Turning to `CCc1nn2ncccc2c1-c1ccnc(NC2CC2)n1`, the inhibition in test [1] is 1.93%; in [2], 2.68%; in [3], 3.56%; in [4] it was 0.28%; in test [5] it was -2.61%; in [6] it was 2.22%. Also, the inhibition in [7] was determined as 3.01%; in test [8], 1.09%; in [9], 4.1%; in test [10] it was 2.14%.
Turning to `Cc1ccc(O)cc1Nc1ccnc2cc(-c3ccccn3)ccc12`, the inhibition in test [1] came out at 1.1%; in test [2], 3.35%; in test [3], 0.75%; in test [4], 4.28%; in test [5], 0.49%; in test [6], 4.38%. Further, the inhibition turned out to be 1.94% in test [7], 4.22% in test [8], 4.05% in test [9] and 1.74% in test [10].
For `CCNC(=O)O[C@H]1CN[C@H](C#Cc2cc3ncnc(Nc4ccc(OCc5cccc(F)c5)c(Cl)c4)c3s2)C1`, the inhibition in [1] was 2.88%; in [2], 2.25%; in test [3], -0.58%; in [4] it was 8.05%; in [5], 5.53%; in test [6], 4.38%. Besides, the inhibition is -0.29% in test [7], 2.46% in test [8], 2.35% in test [9] and 0.44% in test [10].
For the compound `N#Cc1c(NC(=O)CN2CCOCC2)sc2c1CCCC2`, the inhibition in [1] came out at 1.35%; in [2] it was 0.28%; in test [3] it was 5.76%; in [4], 2.3%; in test [5], 4.38%; in test [6] it was 3.14%. In addition, the inhibition in [7] is 4.05%; in [8] it was 3.31%; in test [9], 4.25%; in [10], 1.66%.
For `COc1cc2c(cc1Nc1nc(Nc3ccsc3C(N)=O)c3cc[nH]c3n1)N(C(=O)CN(C)C)CCC2(C)C`, the inhibition in test [1] is 49.6%; in [2], 3.7%; in [3], 4.59%; in test [4] it was 2.95%; in test [5], 2.79%; in [6] it was 2.75%. Also, the inhibition in [7] was 4.25%; in test [8], 6.5%; in test [9], 7.07%; in test [10], 6.92%.
Turning to `CC(=O)Nc1cccc(C#Cc2cncnc2Nc2ccc(OCc3cccc(F)c3)c(Cl)c2)c1`, the inhibition in test [1] is 1.39%; in test [2], 3.01%; in [3], 2.43%; in [4], -0.35%; in test [5] it was 2.06%; in test [6], 2.61%. Further, the inhibition is -0.92% in test [7], 1.72% in test [8], -0.52% in test [9] and 2.44% in test [10].
`Cc1cccc(Nc2ncc(-c3ccccc3)o2)c1`: the inhibition in [1] amounted to 2.13%; in test [2] it was 1.63%; in test [3], 2.62%; in test [4], 3.96%; in [5], 2.16%; in test [6], 0.65%. The inhibition in test [7] came to 1.3%; in test [8] it was 3.82%; in [9], 4.04%; in test [10] it was 4.67%.
Regarding `CN(C)CCOc1ccc(-c2nc(-c3ccncc3)c(-c3ccc4c(c3)CC/C4=N\O)[nH]2)cc1`, the inhibition in [1] was found to be 2.06%; in test [2] it was 2.17%; in test [3] it was 4.78%; in [4] it was 2.44%; in [5] it was 5.4%; in test [6] it was 2.89%. The inhibition in test [7] is 4.02%; in [8], 2.12%; in [9] it was 5.29%; in test [10], -0.6%.
`COC(=O)Nc1nc2ccc(Oc3ccc(NC(=O)Nc4cccc(Cl)c4)cc3)cc2[nH]1`: the inhibition in test [1] is -1.02%; in [2] it was 0.53%; in test [3], 0.15%; in test [4], 1.28%; in test [5], -2.41%; in [6], 0.38%. Further, the inhibition was determined as 0.61% in test [7], 0.94% in test [8], 0.58% in test [9] and 1.29% in [10].
Regarding `Fc1ccc(-c2nn3ccccc3c2-c2ccncc2)cc1`, the inhibition was determined as 2.09% in [1]; 0.19% in [2]; 3.23% in [3]; 3.79% in [4]; 3.17% in [5]; 3.25% in [6]. Also, the inhibition was 5.79% in test [7], 1.13% in test [8], -0.08% in test [9] and 1.39% in test [10].
For the compound `CCn1c(-c2nonc2N)nc2c(C#CC(C)(C)O)ncc(OC3CCNCC3)c21`, the inhibition came out at 5.51% in test [1]; 2.06% in test [2]; 4.36% in [3]; 5.71% in test [4]; 16.4% in test [5]; 11.2% in test [6]. Also, the inhibition in test [7] worked out at 53.4%; in test [8], 40.5%; in test [9], 82.6%; in test [10] it was 12.1%.
Turning to `CC(=O)NCc1cccc(C#Cc2cncnc2Nc2ccc(OCc3cccc(F)c3)c(Cl)c2)c1`, the inhibition in test [1] is 1.01%; in test [2] it was 0.94%; in [3], 0.99%; in test [4], 4.36%; in test [5] it was -2.04%; in [6] it was -1.07%. Further, the inhibition in test [7] was found to be 1.92%; in [8] it was 1.28%; in test [9], 3.03%; in test [10] it was 2.22%.
Turning to `FC(F)(F)c1cccc(-c2nn3ncccc3c2-c2ccnc(Nc3ccc4c(c3)OCCO4)n2)c1`, the inhibition in [1] was 2.56%; in [2], 1.35%; in test [3], 1.1%; in [4], -3.49%; in [5], 0.76%; in [6], 5.14%. Also, the inhibition is 1.47% in test [7], 1.41% in test [8], 0.35% in test [9] and 0.93% in test [10].
For the compound `c1ccc(-c2nc3n(c2-c2ccc4c(c2)OCO4)CCC3)nc1`, the inhibition in [1] came to 0.77%; in [2] it was 1.69%; in test [3], 3.45%; in [4], 2.66%; in [5], 2.94%; in test [6] it was 2.37%. For the same compound, the inhibition is 3.36% in test [7], 1.01% in test [8], 2.34% in test [9] and 3.38% in test [10].
Regarding `CN1CCC(n2cnc(-c3ccc(F)cc3)c2-c2ccnc(Nc3ccccc3)n2)CC1`, the inhibition is 2.69% in [1]; 2.19% in test [2]; 5.36% in test [3]; 3.28% in test [4]; 5.4% in [5]; 2.89% in [6]. The inhibition is 3.19% in test [7], 2.05% in test [8], 3.64% in [9] and -0.33% in [10].
With `Nc1nc(-c2cccc(Cl)c2)c(-c2ccc3ncccc3n2)s1`, the inhibition in test [1] is 2.73%; in test [2], 4.41%; in test [3] it was 5.86%; in test [4], 2.07%; in [5], 3.59%; in [6] it was 4.35%. For the same compound, the inhibition in test [7] amounted to 6.98%; in test [8] it was 3.09%; in [9] it was 5.53%; in test [10], 3.05%.
For the compound `O=C(Nc1n[nH]c2cc(-c3ccc(F)cc3)ccc12)C1CC1`, the inhibition in test [1] worked out at 4.8%; in [2] it was 2.59%; in test [3], 3.89%; in test [4] it was 3.3%; in [5], 6.36%; in [6], 3.83%. The inhibition in [7] came to 8.97%; in test [8], 1.21%; in [9], 4.56%; in test [10], 3.71%.
